Source: PubChem BioAssay (EPA / NIEHS)
Records with an inconclusive call do not appear. The source made the active and inactive calls. The calls were made as follows, unless noted: active = hit-call score of the fitted dose curve at least 0.9, where 1 is the maximum; inactive = score below 0.9.

Tests used:
[1] = BSK_3C_Proliferation: Cell Proliferation Assessment in the BioMAP Diversity Plus: 3C Assay (AID 2283006); settings: primary human endothelial cells (HUVEC);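 as to AC50: potency may reflect either rise or fall in cell number versus DMSO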
In short: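 Read-out is total protein by SRB absorbance at 560 nm, taken as a proxy for relative cell number. Primary human umbilical vein endothelium cultured below confluence was dosed for 48 h, TCA-fixed and SRB-stained; curves were fitted bidirectionally versus DMSO.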

[2] = biological target: Peroxisome proliferator-activated receptor gamma (Homo sapiens) (UniProt P37231); assay: ATG_PPARg_TRANS: Attagene TRANS-FACTORIAL HepG2 Assay for human Peroxisome Proliferator-activated Receptor-gamma (PPARg) (AID 2283007; active = hit-call score of the fitted dose curve at least 0.9, where 1 is the maximum)
Peroxisome proliferator-activated receptor gamma (Homo sapiens), sequence (P37231 whole entry, looked up, the tested form may be a part): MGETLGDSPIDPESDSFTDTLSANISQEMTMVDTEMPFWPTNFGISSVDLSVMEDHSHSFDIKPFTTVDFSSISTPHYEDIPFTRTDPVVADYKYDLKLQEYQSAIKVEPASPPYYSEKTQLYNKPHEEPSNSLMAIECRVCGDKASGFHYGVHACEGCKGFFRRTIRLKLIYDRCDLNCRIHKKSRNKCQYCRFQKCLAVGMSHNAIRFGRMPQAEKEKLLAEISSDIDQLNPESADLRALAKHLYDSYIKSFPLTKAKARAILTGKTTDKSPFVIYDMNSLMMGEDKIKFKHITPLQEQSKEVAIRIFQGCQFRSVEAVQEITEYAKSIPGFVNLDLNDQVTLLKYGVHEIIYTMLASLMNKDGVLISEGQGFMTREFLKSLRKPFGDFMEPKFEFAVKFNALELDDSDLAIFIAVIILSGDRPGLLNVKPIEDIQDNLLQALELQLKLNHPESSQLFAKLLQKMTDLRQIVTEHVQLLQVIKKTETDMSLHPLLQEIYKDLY
In short: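 Chimeric NR-Gal4 transactivation is measured in transiently transfected HepG2 cells by reporter mRNA induction at 24 h. Detection uses RT-PCR with fluorescent labelling and capillary electrophoresis; DMSO defines baseline.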

[3] = biological target: Nuclear receptor subfamily 1 group I member 2 (Homo sapiens) (UniProt O75469); assay: ATG_PXR_TRANS: Attagene TRANS-FACTORIAL HepG2 Assay for human Pregnane X Receptor (PXR) (AID 2283008; active = hit-call score of the fitted dose curve at least 0.9, where 1 is the maximum)
Nuclear receptor subfamily 1 group I member 2 (Homo sapiens), sequence (O75469 whole entry, looked up, the tested form may be a part): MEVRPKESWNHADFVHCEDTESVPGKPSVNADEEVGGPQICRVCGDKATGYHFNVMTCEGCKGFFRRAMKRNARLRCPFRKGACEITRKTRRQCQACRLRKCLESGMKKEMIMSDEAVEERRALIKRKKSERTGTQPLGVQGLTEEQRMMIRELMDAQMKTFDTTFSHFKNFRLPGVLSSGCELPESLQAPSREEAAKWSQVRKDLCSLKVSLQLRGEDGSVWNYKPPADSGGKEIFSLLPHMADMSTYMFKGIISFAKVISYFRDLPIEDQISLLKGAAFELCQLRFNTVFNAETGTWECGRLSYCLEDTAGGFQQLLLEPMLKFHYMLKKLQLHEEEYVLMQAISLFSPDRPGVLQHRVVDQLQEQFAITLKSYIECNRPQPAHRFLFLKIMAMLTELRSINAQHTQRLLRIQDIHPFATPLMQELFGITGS
In short: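 Measures mRNA induction of a GAL4-UAS-driven reporter in human HepG2 cells transiently expressing PXR fused to Gal4, following 24 h treatment. DMSO served as negative control and baseline.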

[4] = biological target: human RAR-related Orphan Receptor gamma (RORg), RORC (gene 6097) (UniProt P51449); assay: ATG_RORg_TRANS: Attagene TRANS-FACTORIAL HepG2 Assay for human RAR-related Orphan Receptor gamma (RORg) (AID 2283011; active = hit-call score of the fitted dose curve at least 0.9, where 1 is the maximum)
human RAR-related Orphan Receptor gamma (RORg), RORC (gene 6097), sequence (P51449 whole entry, looked up, the tested form may be a part): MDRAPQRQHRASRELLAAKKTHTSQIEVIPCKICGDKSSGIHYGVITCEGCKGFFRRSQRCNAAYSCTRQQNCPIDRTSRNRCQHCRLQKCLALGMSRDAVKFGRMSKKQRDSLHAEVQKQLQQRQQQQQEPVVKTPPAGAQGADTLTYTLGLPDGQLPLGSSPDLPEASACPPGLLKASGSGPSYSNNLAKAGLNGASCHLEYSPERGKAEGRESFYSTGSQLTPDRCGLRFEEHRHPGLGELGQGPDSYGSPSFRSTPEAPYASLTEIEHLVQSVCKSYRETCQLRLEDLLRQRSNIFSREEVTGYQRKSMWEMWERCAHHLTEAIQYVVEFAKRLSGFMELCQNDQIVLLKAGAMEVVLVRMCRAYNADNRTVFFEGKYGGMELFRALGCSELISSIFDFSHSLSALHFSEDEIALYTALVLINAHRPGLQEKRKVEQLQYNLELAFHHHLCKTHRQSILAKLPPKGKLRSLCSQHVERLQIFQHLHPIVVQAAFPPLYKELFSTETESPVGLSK
In short: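 Transient MRTU transfection of HepG2 (TRANS format, exogenous NR-Gal4 chimera). 24 h dosing. Total RNA → oligo(dT) RT → PCR → 6-FAM labelling → HpaI cut → CE. Gain vs DMSO.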

[5] = read-out: E-selectin (Homo sapiens) (UniProt P16581); assay: BSK_3C_Eselectin: BioMAP Diversity Plus: 3C Assay for Eselectin Biomarker Activity (AID 2283015); settings: primary human endothelial cells (HUVEC); actives raise or lower the signal
In short: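 HUVEC, 3C stimulation; compound exposure 24 h; E-selectin by ELISA; gain- or loss-of-signal fitted bidirectionally vs DMSO baseline.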

[6] = read-out: Interleukin-1 alpha (IL1a), IL1A (gene 3552); assay: BSK_BE3C_IL1a: BioMAP Diversity Plus: BE3C Assay for Interleukin-1 alpha (IL1a) Biomarker Activity (AID 2283016); settings: primary human bronchial epithelial cells; actives raise or lower the signal
In short: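 BE3C primary human bronchial epithelium; cpd 24 h; IL-1a by ELISA; bidirectional fit vs DMSO; parallel SRB (0.1% SRB, 10% TCA fix, 560 nm) for cytotoxicity.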

[7] = read-out: Monocyte Chemoattractant Protein-1 (MCP1), CCL2 (gene 6347); assay: BSK_3C_MCP1: BioMAP Diversity Plus: 3C Assay for Monocyte Chemoattractant Protein-1 (MCP1) Biomarker Activity (AID 2283017); settings: primary human endothelial cells (HUVEC); actives raise or lower the signal
In short: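 HUVEC, 3C system; 24 h chemical exposure; MCP-1 by ELISA; bidirectional curve fit vs DMSO baseline.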

[8] = read-out: Monocyte Chemoattractant Protein-1 (MCP1), CCL2 (gene 6347); assay: BSK_4H_MCP1: BioMAP Diversity Plus: 4H Assay for Monocyte Chemoattractant Protein-1 (MCP1) Biomarker Activity (AID 2283018); settings: primary human endothelial cells (HUVEC); actives raise or lower the signal
In short: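 ELISA read-out of MCP-1 from human vascular endothelial primary cells taken at 24 hours after compound exposure. Activity was fitted in both directions relative to DMSO, which served as negative control.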

[9] = read-out: Human Leukocyte Antigen - DR isotype (HLADR), HLA-DRA (gene 3122); assay: BSK_3C_HLADR: BioMAP Diversity Plus: 3C Assay for Human Leukocyte Antigen - DR isotype (HLADR) Biomarker Activity (AID 2283019); settings: primary human endothelial cells (HUVEC); actives raise or lower the signal
In short: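 HUVEC, 3C stimulation, 24 h post-dose; HLA-DR by ELISA; bidirectional curve fit vs DMSO baseline; gain or loss of signal scored.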

[10] = read-out: Interleukin-8 (IL8), CXCL8 (gene 3576); assay: BSK_3C_IL8: BioMAP Diversity Plus: 3C Assay for Interleukin-8 (IL8) Biomarker Activity (AID 2283020); settings: primary human endothelial cells (HUVEC); actives raise or lower the signal
In short: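 ELISA read-out of IL-8 from human umbilical vein endothelium, measured 24 h after chemical dosing. Activity is expressed relative to DMSO negative control, with both increases and decreases fitted.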

[11] = BSK_3C_SRB: Viability Assessment in the BioMAP Diversity Plus: 3C Assay (AID 2283023); settings: primary human endothelial cells (HUVEC);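 also: fitted both ways against DMSO so a hit may be signal rise or drop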
In short: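 HUVEC, 24 h post-dose; 10% TCA fix, 0.1% SRB stain, A560 nm. Bidirectional curve fit vs DMSO negative control.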

[12] = read-out: Matrix Metallopeptidase 1 (MMP1), MMP1 (gene 4312); assay: BSK_BE3C_MMP1: BioMAP Diversity Plus: BE3C Assay for Matrix Metallopeptidase 1 (MMP1) Biomarker Activity (AID 2283024); settings: primary human bronchial epithelial cells; actives raise or lower the signal
In short: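 Human bronchial epithelial cells (BE3C system) exposed to compound for 24 h; MMP1 then quantified by ELISA. Activity was fitted in both directions relative to DMSO.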

[13] = biological target: human Retinoic Acid Receptor gamma (RARg), RARG (gene 5916) (UniProt P13631); assay: ATG_RARg_TRANS: Attagene TRANS-FACTORIAL HepG2 Assay for human Retinoic Acid Receptor gamma (RARg) (AID 2283009; active = hit-call score of the fitted dose curve at least 0.9, where 1 is the maximum)
human Retinoic Acid Receptor gamma (RARg), RARG (gene 5916), sequence (P13631 whole entry, looked up): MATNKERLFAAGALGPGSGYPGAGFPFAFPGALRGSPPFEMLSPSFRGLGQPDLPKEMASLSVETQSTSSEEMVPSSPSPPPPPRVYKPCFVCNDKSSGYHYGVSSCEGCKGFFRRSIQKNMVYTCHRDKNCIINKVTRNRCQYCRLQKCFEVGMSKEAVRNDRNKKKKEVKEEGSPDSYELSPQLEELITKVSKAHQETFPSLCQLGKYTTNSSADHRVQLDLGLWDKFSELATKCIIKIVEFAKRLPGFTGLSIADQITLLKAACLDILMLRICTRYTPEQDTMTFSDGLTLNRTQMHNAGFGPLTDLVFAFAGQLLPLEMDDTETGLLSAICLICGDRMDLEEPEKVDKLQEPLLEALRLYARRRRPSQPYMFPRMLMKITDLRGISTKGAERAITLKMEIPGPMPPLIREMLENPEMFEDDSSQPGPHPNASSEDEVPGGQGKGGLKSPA
In short: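 Transient transfection of HepG2 with multi-reporter constructs, then 24 h chemical treatment. Total RNA isolated, reverse-transcribed, PCR-amplified, fluorescently labelled and resolved by capillary electrophoresis; activity scored as mRNA induction versus DMSO.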

[14] = biological target: human Retinoid X Receptor beta (RXRb), RXRB (gene 6257) (UniProt P28702); assay: ATG_RXRb_TRANS: Attagene TRANS-FACTORIAL HepG2 Assay for human Retinoid X Receptor beta (RXRb) (AID 2283013; active = hit-call score of the fitted dose curve at least 0.9, where 1 is the maximum)
human Retinoid X Receptor beta (RXRb), RXRB (gene 6257), sequence (P28702 whole entry, looked up, the tested form may be a part): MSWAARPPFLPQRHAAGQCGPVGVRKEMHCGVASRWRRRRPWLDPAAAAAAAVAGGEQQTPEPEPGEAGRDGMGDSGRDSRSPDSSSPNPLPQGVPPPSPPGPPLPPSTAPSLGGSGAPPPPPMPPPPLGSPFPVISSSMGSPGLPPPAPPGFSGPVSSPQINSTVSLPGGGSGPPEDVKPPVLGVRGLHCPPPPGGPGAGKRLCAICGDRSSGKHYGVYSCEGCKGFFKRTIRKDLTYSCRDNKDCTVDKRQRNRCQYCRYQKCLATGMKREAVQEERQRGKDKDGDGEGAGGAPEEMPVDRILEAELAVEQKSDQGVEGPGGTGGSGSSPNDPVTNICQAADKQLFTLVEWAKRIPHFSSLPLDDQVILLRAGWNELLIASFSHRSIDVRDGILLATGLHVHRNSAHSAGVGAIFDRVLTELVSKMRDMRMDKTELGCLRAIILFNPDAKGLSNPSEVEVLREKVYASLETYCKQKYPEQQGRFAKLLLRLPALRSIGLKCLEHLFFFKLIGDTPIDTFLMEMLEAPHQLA
In short: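 Transfect HepG2 with GAL4-UAS multi-reporter constructs (chimeric NR-Gal4, TRANS format); dose compound 24 h; isolate RNA, RT-PCR, FAM primer extension, HpaI digest; quantify by capillary electrophoresis; positive direction vs DMSO.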

[15] = biological target: human Thyroid Receptor alpha (THRa1), THRA (gene 7067) (UniProt P10827); assay: ATG_THRa1_TRANS: Attagene TRANS-FACTORIAL HepG2 Assay for human Thyroid Receptor alpha (THRa1) (AID 2283014; active = hit-call score of the fitted dose curve at least 0.9, where 1 is the maximum)
human Thyroid Receptor alpha (THRa1), THRA (gene 7067), sequence (P10827 whole entry, looked up, the tested form may be a part): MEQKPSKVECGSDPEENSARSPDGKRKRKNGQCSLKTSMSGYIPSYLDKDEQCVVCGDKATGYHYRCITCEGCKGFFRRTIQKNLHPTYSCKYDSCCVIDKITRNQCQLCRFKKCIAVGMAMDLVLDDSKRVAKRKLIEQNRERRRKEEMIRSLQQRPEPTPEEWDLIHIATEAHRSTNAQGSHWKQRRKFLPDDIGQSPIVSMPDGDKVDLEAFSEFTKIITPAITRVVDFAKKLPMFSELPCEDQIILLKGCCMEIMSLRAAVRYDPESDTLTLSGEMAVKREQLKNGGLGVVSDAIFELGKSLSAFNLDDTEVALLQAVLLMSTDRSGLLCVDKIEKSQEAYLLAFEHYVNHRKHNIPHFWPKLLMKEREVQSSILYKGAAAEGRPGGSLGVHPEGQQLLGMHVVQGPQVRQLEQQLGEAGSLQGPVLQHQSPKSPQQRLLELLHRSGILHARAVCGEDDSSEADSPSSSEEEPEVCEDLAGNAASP
In short: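 Transient HepG2 transfection, NR-Gal4 chimera driving GAL4-UAS reporters; 24 h compound exposure; total RNA, oligo(dT) RT, PCR, fluorescent primer extension, capillary electrophoresis. Upward direction vs DMSO control.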

[16] = read-out: Monokine induced gamma interferon (MIG), CXCL9 (gene 4283); assay: BSK_3C_MIG: BioMAP Diversity Plus: 3C Assay for Monokine induced gamma interferon (MIG) Biomarker Activity (AID 2283021); settings: primary human endothelial cells (HUVEC); actives raise or lower the signal;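 as to AC50: MIG protein level measured by immunoassay in the treated endothelial cultures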
In short: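 Read-out is ELISA detection of MIG on human umbilical vein endothelial cells, taken 24 h after dosing. Gain or loss of signal was scored relative to DMSO controls using bidirectional curve fitting.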

[17] = biological target: human Vitamin D Receptor (VDR), VDR (gene 7421) (UniProt P11473); assay: ATG_VDR_TRANS: Attagene TRANS-FACTORIAL HepG2 Assay for human Vitamin D Receptor (VDR) (AID 2283022; active = hit-call score of the fitted dose curve at least 0.9, where 1 is the maximum)
human Vitamin D Receptor (VDR), VDR (gene 7421), sequence (P11473 whole entry, looked up, the tested form may be a part): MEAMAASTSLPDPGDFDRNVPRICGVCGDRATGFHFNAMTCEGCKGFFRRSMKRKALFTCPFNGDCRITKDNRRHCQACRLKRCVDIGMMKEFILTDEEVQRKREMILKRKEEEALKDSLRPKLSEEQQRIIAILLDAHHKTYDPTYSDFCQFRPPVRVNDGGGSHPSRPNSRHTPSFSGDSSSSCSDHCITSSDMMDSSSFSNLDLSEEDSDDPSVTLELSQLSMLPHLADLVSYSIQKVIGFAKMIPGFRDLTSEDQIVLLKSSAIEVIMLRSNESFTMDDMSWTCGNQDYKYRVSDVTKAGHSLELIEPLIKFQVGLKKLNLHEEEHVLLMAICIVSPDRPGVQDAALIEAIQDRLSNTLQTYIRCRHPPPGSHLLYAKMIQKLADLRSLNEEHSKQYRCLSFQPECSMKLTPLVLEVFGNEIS
In short: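 RT-PCR/capillary electrophoresis read-out of reporter mRNA induction in transiently transfected HepG2; 24 h dosing; chimeric NR-Gal4 (TRANS format); gain-of-signal fit against DMSO baseline.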

[18] = biological target: Retinoic acid receptor RXR-alpha (Homo sapiens) (UniProt P19793); assay: ATG_RXRa_TRANS: Attagene TRANS-FACTORIAL HepG2 Assay for human Retinoid X Receptor alpha (RXRa) (AID 2283012; active = hit-call score of the fitted dose curve at least 0.9, where 1 is the maximum)
Retinoic acid receptor RXR-alpha (Homo sapiens), sequence (P19793 whole entry, looked up, the tested form may be a part): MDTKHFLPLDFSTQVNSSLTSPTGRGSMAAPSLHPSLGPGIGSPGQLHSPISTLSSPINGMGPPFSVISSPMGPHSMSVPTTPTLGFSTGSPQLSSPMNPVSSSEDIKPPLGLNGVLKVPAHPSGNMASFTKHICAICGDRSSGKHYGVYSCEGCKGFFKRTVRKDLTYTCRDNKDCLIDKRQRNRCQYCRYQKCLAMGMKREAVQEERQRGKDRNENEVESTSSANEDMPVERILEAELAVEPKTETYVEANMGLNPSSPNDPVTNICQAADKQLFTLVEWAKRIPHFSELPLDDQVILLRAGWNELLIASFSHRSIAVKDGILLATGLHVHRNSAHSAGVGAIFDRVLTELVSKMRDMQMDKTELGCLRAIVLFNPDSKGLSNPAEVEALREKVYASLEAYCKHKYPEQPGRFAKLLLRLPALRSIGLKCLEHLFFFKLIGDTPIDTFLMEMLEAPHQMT
In short: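 Transient transfection of human HepG2 with multiple GAL4-UAS reporter constructs; 24 h compound exposure; total RNA isolated, reverse-transcribed, PCR-amplified, 6-FAM labelled, HpaI-cut, resolved by capillary electrophoresis. Positive-direction fit versus DMSO.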

[19] = biological target: human RAR-related Orphan Receptor beta (RORb), RORB (gene 6096) (UniProt Q92753); assay: ATG_RORb_TRANS: Attagene TRANS-FACTORIAL HepG2 Assay for human RAR-related Orphan Receptor beta (RORb) (AID 2283010; active = hit-call score of the fitted dose curve at least 0.9, where 1 is the maximum)
human RAR-related Orphan Receptor beta (RORb), RORB (gene 6096), sequence (Q92753 whole entry, looked up, the tested form may be a part): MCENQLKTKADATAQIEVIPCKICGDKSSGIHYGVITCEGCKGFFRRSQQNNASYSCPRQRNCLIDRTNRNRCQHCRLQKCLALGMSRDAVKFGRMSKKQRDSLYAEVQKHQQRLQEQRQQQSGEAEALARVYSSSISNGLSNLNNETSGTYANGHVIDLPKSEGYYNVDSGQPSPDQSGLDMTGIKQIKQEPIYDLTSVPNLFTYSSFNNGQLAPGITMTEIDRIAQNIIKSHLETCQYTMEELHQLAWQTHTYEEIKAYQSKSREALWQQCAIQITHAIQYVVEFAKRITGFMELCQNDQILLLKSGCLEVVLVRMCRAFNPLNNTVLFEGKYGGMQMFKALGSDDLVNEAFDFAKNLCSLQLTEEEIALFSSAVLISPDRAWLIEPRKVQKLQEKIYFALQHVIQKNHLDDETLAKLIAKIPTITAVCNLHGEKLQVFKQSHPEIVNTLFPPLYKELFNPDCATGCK
In short: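 Readout is reporter-gene mRNA induction, detected as fluorescence after RT-PCR and capillary electrophoresis, fitted for gain of signal against DMSO controls. Transiently transfected HepG2 liver cells carrying GAL4-UAS reporter constructs were treated for 24 hours.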

Measured: AC50

E-selectin (Homo sapiens), sequence (P16581 whole entry, looked up): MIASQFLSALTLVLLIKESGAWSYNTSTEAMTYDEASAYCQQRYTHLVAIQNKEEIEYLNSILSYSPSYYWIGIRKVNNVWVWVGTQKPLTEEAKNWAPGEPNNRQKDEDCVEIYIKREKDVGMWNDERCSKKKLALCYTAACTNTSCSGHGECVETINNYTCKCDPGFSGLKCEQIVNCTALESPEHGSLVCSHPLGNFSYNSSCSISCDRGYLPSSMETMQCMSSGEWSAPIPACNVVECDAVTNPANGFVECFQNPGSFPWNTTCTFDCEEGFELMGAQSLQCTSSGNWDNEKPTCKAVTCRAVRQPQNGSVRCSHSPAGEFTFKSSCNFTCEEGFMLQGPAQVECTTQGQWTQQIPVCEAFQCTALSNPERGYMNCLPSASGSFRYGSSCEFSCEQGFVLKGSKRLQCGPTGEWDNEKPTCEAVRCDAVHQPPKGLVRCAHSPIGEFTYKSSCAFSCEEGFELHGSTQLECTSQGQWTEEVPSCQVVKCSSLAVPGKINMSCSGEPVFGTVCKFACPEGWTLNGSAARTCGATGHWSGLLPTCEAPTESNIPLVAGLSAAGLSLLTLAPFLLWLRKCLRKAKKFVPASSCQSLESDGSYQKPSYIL

Oc1c(Cl)cc(Cl)cc1Cl
active: [2] 42.5 µM
not listed: [13] | [14] | [15] | [16] | [17] | [18] | [19]
inactive: all other assays above

CCCCCCCCCCCCc1cccc(S(=O)(=O)O)c1
inactive: [1] | [3] | [13] | [5] | [7] | [8] | [9] | [10] | [11]
active: [14] 30 µM | [6] 27.2 µM | [12] 28.8 µM

CN(C)C(=S)S
active: [14] 27 µM | [6] 29.6 µM | [12] 13.2 µM
not listed: [2] | [4] | [7] | [13] | [18] | [19]
inactive: all other assays above

Cc1ccccc1OP(=O)(Oc1ccccc1C)Oc1ccccc1C
active: [1] 8.31 µM | [3] 0.0985 µM | [5] 5.43 µM | [6] 10.7 µM | [8] 6.27 µM | [9] 6.21 µM | [10] 5.37 µM | [11] 6.89 µM | [12] 5.4 µM
inactive: [2] | [18] | [14] | [15] | [16] | [17]

O=[N+]([O-])c1ccccc1O
inactive: [2] | [3] | [13] | [19] | [18] | [14]

O=[N+]([O-])c1ccc(Nc2ccccc2)cc1
active: [3] 12.3 µM | [14] 12.1 µM | [8] 20 µM
not listed: [4] | [7] | [13] | [18] | [19]
inactive: all other assays above

Cc1cc(C)cc(C)c1
not listed: [2] | [3] | [4] | [7] | [14] | [16] | [17] | [18]
inactive: all other assays above

C[C@H]1C(=O)O[C@@H]2CCN3CC=C(COC(=O)[C@](C)(O)[C@]1(C)O)[C@H]23
inactive: [2]

CCOP(=S)(OCC)SCS(=O)(=O)C(C)(C)C
active: [3] 2.41 µM
not listed: [13] | [15] | [16] | [18] | [19]
inactive: all other assays above

Cc1cc(Cl)ccc1OC(C)C(=O)O (stereo unspecified)
active: [2] 71.4 µM
not listed: [3] | [7] | [14] | [15] | [16] | [17] | [18]
inactive: all other assays above

CC(C)O.CC(C)O.OCCN(CCO)CCO.OCCN(CCO)CCO.[Ti]
not listed: [2] | [4] | [7] | [13] | [16] | [17]
inactive: all other assays above

Clc1cccc(Cl)c1Cl
not listed: [2] | [3] | [4] | [7] | [15] | [18] | [19]
inactive: all other assays above

Cc1ccc(OP(=O)(Oc2ccc(C)cc2C)Oc2ccc(C)cc2C)c(C)c1
active: [1] 6.87 µM | [2] 1.3 µM | [6] 4.77 µM | [7] 20 µM | [8] 4.53 µM | [9] 20 µM | [11] 12 µM
inactive: [18] | [5] | [10] | [16] | [17] | [12]

Oc1ccc(Cc2ccc(O)cc2)cc1
inactive: [1] | [14] | [15] | [5] | [6] | [8] | [9] | [10] | [11] | [12]
active: [2] 15.8 µM

CC(C)N(C(=O)CCl)c1ccccc1
active: [1] 20 µM | [2] 3.21 µM | [5] 20 µM | [6] 35.1 µM | [7] 20 µM | [8] 20 µM | [9] 7.36 µM | [16] 33.3 µM | [11] 20 µM
inactive: [10] | [17] | [12]
